In PubChem BioAssay (NCATS):
Inconclusive results are not listed. Values without a mark were called inactive. The source made the active and inactive calls. Calls come from the whole dose curve; as a rule, active = well fitted cell-killing curve with a large enough effect; inconclusive = small, poorly fitted or top-dose-only effect; inactive = no such curve, though single readings can be large or run the other way.

test: qHTS of pediatric cancer cell lines to identify multiple opportunities for drug repurposing: Primary screen for A673 cells (AID 1347092); conditions: A673 Ewing sarcoma viability, CellTiter-Glo ATP luminescence, 48 h; series mostly up to 46 µM; activity change, negative = cytotoxic: at the top concentration; note: nearly all actives have a fitted effect of over 45% in size
Summary of the method: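 A673 cells (500-1,000 cells/well) were treated 48 hours at 37 degrees C with compounds at 11-point (0.78 nM to 46 µM) or 8-point (0.59 nM to 46 µM) dilutions. Viability read by CellTiter-Glo luminescence; concentration-response curves fitted.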
% is set by controls: 0 for no effect and ±100 for the full control effect; potency is the fitted concentration of half-maximal effect.

Compound	activity change, negative = cytotoxic	Potency
O=C(O)CCCc1c[nH]c2ccccc12	-9.71%	–
Cc1cn2c(-c3cn[nH]c3)cnc2c(Nc2ccc(C(=O)N3CCNCC3)cc2F)n1	–	14.8 µM (active)
CN(C)CCCN=c1c2ccccc2n(C)c2[nH]c(=O)n(C)c(=O)c12	–	2.96 µM (active)
COc1cc2nccc(Oc3ccc(NC(=O)C4(C(=O)Nc5ccc(F)cc5)CC4)cc3)c2cc1OC	–	1.48 µM (active)
COC(=O)Nc1nc2ccc(C(=O)c3ccc(F)cc3)cc2[nH]1	–	0.59 µM (active)
CC(=O)SC[C@@H](C)C(=O)N1CCC[C@H]1C(=O)N[C@@H](Cc1ccccc1)C(=O)O	-4.22%	–
CCC[C@H](NC(=O)C(C#N)=Cc1cccc(Br)n1)c1ccccc1	–	9.35 µM (active)
Cc1ccc(C(N)=O)cc1Nc1nccc(-c2cn(C(C)C)c3cnccc23)n1	–	3.72 µM (active)
Cc1cc(Nc2cc(CN3CCOCC3)c3nc(C)c(Cc4ccc(Cl)cc4F)n3n2)n[nH]1	–	5.9 µM (active)
CCCCOc1c(C(=O)c2c(F)cc(C)cc2F)cnc2n[nH]cc12	–	2.35 µM (active)
CC=CC1=C(C(=O)O)N2C(=O)[C@H](NC(=O)[C@H](N)c3ccc(O)cc3)[C@@H]2SC1	–	0.935 µM (active)
COC(=O)[C@]12CCC(C)(C)C[C@@H]1[C@@H]1C(=O)C=C3[C@@]4(C)C=C(C#N)C(=O)C(C)(C)[C@@H]4CC[C@@]3(C)[C@]1(C)CC2	–	0.372 µM (active)
CNc1nccc(-c2cccnc2Oc2cc(C(=O)Nc3cccc(C(F)(F)F)c3)ccc2C)n1	–	2.96 µM (active)
O=C(c1ccc(Nc2nccc(-c3cc4ccccc4s3)n2)cc1)N1CCC(N2CCCC2)CC1	–	7.43 µM (active)
O=C(O)c1ccc2c(c1)nc(Nc1cccc(Cl)c1)c1ccncc12	–	4.69 µM (active)
CC(C)C[C@H](NC(=O)CNC(=O)c1cc(Cl)ccc1Cl)B(O)O	–	1.48 µM (active)

Compound	activity change, negative = cytotoxic	Potency
COc1cc2c(cc1-c1c(C)noc1C)ncc1[nH]c(=O)n([C@H](C)c3ccccn3)c12	–	4.69 µM (active)
Cc1cc(N2CCOCC2)cc2[nH]c(-c3c(NC[C@@H](O)c4cccc(Cl)c4)cc[nH]c3=O)nc12	–	0.296 µM (active)
COc1cc(=C2C=c3ccccc3=N2)[nH]c1=Cc1[nH]c(C)cc1C	–	4.69 µM (active)
CCc1cc2c(cc1N1CCC(N3CCOCC3)CC1)C(C)(C)c1[nH]c3cc(C#N)ccc3c1C2=O	-56.9%	–
Cc1cn2cc(C(=O)N(C)CCO)cc(N[C@@H]3CCOc4cccc(C)c43)c2n1	0.322%	–
CC(NCc1ccc2c(c1)nc(NC(=O)c1ccc(-c3cn[nH]c3)s1)n2CC(C)(C)O)C(C)(C)C (stereo unspecified)	–	0.187 µM (active)
O=C(Cc1ccc(-c2ccc(OCCN3CCOCC3)cc2)cn1)NCc1ccccc1	–	0.0235 µM (active)
COc1cc2ncn(-c3cc(OCc4ccccc4C(F)(F)F)c(C(N)=O)s3)c2cc1OC	–	0.469 µM (active)
Cn1cncc1[C@@](N)(c1ccc(Cl)cc1)c1ccc2c(c1)c(-c1cccc(Cl)c1)cc(=O)n2C	–	23.5 µM (active)
CN(C)CC=CC(=O)Nc1cc2c(Nc3ccc(F)c(Cl)c3)ncnc2cc1O[C@H]1CCOC1	–	3.72 µM (active)
O=C(Nc1cc(C(F)(F)F)cc(C(F)(F)F)c1)c1cc(Cl)ccc1O	–	4.69 µM (active)
c1cc(-c2cnn3cc(-c4ccc(OCCN5CCCCC5)cc4)cnc23)ccn1	–	4.69 µM (active)
COc1cc2c(NC3CCN(C(C)C)CC3)nc(C3CCCCC3)nc2cc1OCCCN1CCCC1	–	5.9 µM (active)
COc1cc(OC2CCN(C)CC2)ccc1Nc1ncc2c(n1)n(C1CCCC1)c(=O)n2C	–	14.8 µM (active)
COc1cc2c(Oc3ccc4[nH]c(C)cc4c3F)ncnc2cc1OCCCN1CCCC1	–	18.7 µM (active)
